# Legend:
# Assay in all cases: DAPPL (digital affinity profiling via proximity ligation, sequencing); 10 mM Tris-HCl pH 7.5, 50 mM NaCl, 1 mM DTT, 4% glycerol, room temperature, 30 min; GST-TFs on glutathione beads, 16-mer random dsDNA library, 0.1% formaldehyde crosslink after washing; high values mean tight binding
# FEV = molecular target: T1, FEV (Homo sapiens, UniProt Q99581 1-238); details: protein: recombinant; tags: N-terminal GST; dsDNA, one strand shown
# T1 sequence: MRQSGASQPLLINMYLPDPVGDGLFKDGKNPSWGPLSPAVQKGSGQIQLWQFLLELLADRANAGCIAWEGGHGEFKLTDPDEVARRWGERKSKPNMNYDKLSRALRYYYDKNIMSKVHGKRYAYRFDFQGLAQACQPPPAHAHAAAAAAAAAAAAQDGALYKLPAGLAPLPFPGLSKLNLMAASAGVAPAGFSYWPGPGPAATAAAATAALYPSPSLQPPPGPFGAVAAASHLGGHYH
# Outline: (§1)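 Binding signal is each hexamer's read frequency for a factor divided by its frequency in the tag-only sample. The factors were GST-fused human transcription factors from yeast, captured on glutathione beads, DNA-barcoded and pooled with that sample. Pools were incubated with 200 nmole of a random double-stranded 16-mer DNA library in Tris/NaCl/DTT/glycerol buffer at room temperature for 30 min, then washed, crosslinked with 0.1% formaldehyde, proximity-ligated with BsaI/T4 ligase (1 h, 37 °C), PCR-amplified and sequenced on an Illumina NextSeq500.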
# ETV5 = ETV5 (Homo sapiens, UniProt P41161 1-510); details: protein: recombinant; tags: N-terminal GST; dsDNA, one strand shown
# Sequence of ETV5 (P41161 whole entry): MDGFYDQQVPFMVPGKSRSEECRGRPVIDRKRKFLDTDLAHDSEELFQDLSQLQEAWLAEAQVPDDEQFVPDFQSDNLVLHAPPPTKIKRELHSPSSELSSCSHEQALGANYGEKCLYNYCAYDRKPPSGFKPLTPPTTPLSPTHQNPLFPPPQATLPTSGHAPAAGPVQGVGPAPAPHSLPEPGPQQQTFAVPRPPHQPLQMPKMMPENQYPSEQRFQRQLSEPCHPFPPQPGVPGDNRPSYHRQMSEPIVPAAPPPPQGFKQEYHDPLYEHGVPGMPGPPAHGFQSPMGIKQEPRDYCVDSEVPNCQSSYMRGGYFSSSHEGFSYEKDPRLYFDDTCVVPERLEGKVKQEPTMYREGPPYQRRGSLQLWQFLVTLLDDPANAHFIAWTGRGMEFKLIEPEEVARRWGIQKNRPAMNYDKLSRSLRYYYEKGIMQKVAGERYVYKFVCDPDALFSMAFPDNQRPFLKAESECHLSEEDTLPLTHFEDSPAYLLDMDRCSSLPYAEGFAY
# Outline: as §1
# HSF1 = HSF1 (Homo sapiens, UniProt Q00613 1-529); details: protein: recombinant; tags: N-terminal GST; chain copies: 3; dsDNA, one strand shown
# Sequence of HSF1 (Q00613 whole entry): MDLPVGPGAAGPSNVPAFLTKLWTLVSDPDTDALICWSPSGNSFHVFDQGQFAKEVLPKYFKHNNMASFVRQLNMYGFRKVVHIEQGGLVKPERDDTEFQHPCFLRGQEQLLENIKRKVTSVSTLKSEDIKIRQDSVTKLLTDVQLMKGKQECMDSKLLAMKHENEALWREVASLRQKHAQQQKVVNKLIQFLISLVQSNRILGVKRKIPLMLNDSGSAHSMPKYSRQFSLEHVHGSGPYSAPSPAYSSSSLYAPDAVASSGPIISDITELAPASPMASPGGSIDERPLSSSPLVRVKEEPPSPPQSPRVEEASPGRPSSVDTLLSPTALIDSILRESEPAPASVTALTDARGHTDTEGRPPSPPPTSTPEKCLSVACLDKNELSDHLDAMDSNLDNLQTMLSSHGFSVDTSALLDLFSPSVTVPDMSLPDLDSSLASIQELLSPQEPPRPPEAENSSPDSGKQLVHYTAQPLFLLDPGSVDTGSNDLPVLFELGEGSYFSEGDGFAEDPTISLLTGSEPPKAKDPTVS
# Outline: as §1
# SPIC = molecular target: T2, SPIC (Homo sapiens, UniProt Q8N5J4 1-248); details: protein: recombinant; tags: N-terminal GST; dsDNA, one strand shown
# T2 sequence: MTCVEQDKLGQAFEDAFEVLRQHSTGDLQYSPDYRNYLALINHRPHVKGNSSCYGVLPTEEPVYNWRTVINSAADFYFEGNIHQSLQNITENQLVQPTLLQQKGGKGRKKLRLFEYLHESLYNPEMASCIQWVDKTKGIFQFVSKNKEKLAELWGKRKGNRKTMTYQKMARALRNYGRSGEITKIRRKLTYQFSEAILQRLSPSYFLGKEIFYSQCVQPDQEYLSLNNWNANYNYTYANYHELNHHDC
# Outline: as §1
# ELF4 = ELF4 (Homo sapiens, UniProt Q99607 1-663); details: protein: recombinant; tags: N-terminal GST; dsDNA, one strand shown
# Sequence of ELF4 (Q99607 whole entry): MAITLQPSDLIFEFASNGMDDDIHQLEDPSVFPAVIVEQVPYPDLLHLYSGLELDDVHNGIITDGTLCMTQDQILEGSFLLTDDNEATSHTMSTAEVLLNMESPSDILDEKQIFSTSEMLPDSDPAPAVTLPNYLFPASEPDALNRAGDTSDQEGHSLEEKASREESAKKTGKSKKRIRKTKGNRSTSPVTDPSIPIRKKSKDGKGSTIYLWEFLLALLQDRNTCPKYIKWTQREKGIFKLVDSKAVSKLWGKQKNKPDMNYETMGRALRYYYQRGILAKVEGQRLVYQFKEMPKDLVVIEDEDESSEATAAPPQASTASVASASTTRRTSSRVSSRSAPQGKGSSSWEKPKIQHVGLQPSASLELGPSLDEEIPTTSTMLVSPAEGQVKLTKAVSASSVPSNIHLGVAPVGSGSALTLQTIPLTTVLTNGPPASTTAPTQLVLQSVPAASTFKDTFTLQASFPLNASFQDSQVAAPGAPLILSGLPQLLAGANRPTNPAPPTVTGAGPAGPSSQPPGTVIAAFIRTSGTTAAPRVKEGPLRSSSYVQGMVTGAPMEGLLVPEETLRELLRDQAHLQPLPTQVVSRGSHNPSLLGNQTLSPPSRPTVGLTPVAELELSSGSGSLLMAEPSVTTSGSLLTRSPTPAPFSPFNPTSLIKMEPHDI
# Outline: as §1
# ELK4 = molecular target: T3, ELK4 (Homo sapiens, UniProt P28324-2 1-405); details: protein: recombinant; tags: N-terminal GST; dsDNA, one strand shown
# T3 sequence: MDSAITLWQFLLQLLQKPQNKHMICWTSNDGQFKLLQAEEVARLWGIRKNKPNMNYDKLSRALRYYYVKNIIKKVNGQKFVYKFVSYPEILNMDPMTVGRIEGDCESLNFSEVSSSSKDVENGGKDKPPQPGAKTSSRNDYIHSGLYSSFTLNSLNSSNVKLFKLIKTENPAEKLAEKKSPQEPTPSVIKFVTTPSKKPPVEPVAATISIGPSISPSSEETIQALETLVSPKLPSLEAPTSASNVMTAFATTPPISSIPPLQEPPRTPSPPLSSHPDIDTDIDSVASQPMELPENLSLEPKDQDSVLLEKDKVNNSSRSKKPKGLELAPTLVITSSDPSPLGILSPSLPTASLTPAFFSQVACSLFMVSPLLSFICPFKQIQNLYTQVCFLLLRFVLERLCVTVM
# Outline: as §1
# ETV2 = molecular target: T4, ETV2 (Homo sapiens, UniProt O00321 1-342); details: protein: recombinant; tags: N-terminal GST; dsDNA, one strand shown
# T4 sequence: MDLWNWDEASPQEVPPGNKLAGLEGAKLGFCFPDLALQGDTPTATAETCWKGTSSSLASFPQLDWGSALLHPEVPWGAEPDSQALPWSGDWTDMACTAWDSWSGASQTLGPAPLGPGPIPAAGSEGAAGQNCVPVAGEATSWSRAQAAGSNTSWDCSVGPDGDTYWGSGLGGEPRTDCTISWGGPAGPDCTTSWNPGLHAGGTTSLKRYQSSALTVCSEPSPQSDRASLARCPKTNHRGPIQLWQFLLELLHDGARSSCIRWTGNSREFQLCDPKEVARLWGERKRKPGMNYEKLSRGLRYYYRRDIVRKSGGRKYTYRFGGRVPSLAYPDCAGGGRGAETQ
# Outline: as §1
# ELF3 = molecular target: T5, ELF3 (Homo sapiens, UniProt P78545 1-371); details: protein: recombinant; tags: N-terminal GST; dsDNA, one strand shown
# T5 sequence: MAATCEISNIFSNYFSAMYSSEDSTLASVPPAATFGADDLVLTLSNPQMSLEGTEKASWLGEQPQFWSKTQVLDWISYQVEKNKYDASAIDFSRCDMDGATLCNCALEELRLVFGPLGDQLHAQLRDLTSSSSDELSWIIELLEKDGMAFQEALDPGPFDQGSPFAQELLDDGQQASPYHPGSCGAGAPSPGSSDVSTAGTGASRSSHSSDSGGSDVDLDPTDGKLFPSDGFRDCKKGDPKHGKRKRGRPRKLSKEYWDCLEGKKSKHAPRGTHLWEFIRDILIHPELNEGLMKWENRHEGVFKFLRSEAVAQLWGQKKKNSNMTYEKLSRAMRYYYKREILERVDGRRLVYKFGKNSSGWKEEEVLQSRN
# Outline: as §1
# CRX = CRX (Homo sapiens, UniProt O43186 1-299); details: protein: recombinant; tags: N-terminal GST; dsDNA, one strand shown
# Sequence of CRX (O43186 whole entry): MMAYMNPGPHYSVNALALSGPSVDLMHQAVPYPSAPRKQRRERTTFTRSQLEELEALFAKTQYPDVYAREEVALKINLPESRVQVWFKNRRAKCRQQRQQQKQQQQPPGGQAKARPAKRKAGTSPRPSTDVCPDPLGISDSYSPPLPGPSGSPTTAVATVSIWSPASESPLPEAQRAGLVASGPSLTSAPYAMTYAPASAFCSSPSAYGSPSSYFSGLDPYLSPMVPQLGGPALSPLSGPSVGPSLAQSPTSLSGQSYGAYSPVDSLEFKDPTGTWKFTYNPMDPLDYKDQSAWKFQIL
# Outline: as §1
# ETV1 = ETV1 (Homo sapiens, UniProt P50549 1-477); details: protein: recombinant; tags: N-terminal GST; dsDNA, one strand shown
# Sequence of ETV1 (P50549 whole entry): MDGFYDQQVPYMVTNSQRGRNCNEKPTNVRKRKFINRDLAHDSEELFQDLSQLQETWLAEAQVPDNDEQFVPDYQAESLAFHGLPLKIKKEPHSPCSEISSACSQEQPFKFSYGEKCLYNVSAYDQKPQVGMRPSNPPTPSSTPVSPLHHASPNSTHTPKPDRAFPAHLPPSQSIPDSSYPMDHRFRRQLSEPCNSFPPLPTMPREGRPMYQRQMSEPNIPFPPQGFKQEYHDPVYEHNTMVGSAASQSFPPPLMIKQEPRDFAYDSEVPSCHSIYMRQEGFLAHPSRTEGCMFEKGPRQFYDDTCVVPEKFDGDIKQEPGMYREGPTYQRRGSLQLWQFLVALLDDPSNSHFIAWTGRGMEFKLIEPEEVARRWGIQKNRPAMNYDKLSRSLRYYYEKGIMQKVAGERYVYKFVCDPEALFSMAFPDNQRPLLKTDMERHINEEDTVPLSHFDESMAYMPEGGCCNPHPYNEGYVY
# Outline: as §1
# ERF = molecular target: T6, ERF (Homo sapiens, UniProt P50548 1-548); details: protein: recombinant; tags: N-terminal GST; dsDNA, one strand shown
# T6 sequence: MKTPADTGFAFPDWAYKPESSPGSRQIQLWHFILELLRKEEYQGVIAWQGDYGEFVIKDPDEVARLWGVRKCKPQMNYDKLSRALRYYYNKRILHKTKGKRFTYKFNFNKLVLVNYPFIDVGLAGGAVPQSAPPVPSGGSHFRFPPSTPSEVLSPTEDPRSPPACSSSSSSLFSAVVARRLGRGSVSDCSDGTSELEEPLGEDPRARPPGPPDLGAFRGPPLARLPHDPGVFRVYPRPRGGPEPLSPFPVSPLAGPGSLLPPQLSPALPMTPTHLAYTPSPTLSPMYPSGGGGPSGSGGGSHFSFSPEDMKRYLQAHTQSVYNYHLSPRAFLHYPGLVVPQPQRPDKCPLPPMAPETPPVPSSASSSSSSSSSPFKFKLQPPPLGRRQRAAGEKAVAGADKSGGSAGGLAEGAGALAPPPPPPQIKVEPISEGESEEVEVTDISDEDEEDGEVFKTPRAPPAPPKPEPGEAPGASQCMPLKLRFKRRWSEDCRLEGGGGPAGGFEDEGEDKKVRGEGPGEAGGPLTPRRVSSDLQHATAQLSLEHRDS
# Outline: as §1
# ETV3L = molecular target: T7, ETV3L (Homo sapiens, UniProt Q6ZN32 1-361); details: protein: recombinant; tags: N-terminal GST; dsDNA, one strand shown
# T7 sequence: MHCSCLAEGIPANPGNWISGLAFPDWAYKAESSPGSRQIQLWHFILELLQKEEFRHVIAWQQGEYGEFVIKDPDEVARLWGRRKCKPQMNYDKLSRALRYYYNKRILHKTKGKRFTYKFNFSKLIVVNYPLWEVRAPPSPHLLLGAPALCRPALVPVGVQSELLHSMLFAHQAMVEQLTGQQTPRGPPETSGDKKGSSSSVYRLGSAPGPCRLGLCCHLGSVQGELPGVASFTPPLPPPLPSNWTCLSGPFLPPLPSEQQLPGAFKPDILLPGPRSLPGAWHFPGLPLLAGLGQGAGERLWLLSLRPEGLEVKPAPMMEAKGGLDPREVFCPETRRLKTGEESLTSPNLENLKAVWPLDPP
# Outline: as §1
# ETS2 = molecular target: T8, ETS2 (Homo sapiens, UniProt P15036 1-469); details: protein: recombinant; tags: N-terminal GST; dsDNA, one strand shown
# T8 sequence: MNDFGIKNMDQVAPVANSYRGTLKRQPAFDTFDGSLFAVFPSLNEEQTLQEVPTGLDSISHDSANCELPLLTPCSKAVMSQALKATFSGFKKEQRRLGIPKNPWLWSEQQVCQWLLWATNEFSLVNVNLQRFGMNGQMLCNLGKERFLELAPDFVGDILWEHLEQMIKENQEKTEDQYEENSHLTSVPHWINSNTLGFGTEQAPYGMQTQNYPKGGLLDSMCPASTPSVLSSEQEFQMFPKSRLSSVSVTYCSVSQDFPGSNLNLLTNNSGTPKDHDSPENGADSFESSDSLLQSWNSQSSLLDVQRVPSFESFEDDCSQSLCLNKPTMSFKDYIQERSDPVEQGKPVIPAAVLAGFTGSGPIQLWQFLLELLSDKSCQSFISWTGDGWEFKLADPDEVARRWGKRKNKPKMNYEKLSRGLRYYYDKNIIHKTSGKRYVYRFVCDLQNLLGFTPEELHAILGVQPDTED
# Outline: as §1
# SPDEF = molecular target: T9, SPDEF (Homo sapiens, UniProt O95238 1-335); details: protein: recombinant; tags: N-terminal GST; dsDNA, one strand shown
# T9 sequence: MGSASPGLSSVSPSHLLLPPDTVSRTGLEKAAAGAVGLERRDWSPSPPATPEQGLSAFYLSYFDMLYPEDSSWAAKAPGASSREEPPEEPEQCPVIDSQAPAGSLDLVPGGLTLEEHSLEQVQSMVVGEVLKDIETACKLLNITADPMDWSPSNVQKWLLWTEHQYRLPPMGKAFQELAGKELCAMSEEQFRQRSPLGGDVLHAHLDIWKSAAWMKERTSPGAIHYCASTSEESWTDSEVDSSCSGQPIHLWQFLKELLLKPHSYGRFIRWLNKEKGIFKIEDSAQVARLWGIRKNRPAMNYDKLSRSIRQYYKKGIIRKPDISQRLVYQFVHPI
# Outline: as §1
# ETV7 = molecular target: T10, ETV7 (Homo sapiens, UniProt Q9Y603 1-341); details: protein: recombinant; tags: N-terminal GST; dsDNA, one strand shown
# T10 sequence: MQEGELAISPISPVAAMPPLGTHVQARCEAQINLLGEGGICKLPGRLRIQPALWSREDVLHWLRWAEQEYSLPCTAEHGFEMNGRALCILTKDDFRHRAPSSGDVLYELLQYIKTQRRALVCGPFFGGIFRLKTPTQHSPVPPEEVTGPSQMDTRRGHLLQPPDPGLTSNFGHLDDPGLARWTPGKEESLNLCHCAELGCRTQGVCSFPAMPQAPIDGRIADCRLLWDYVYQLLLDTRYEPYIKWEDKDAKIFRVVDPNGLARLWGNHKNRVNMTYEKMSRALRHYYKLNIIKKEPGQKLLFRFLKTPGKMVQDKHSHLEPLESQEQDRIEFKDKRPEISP
# Outline: as §1
# ELF5 = molecular target: T11, ELF5 (Homo sapiens, UniProt Q9UKW6-2 1-255); details: protein: recombinant; tags: N-terminal GST; dsDNA, one strand shown
# T11 sequence: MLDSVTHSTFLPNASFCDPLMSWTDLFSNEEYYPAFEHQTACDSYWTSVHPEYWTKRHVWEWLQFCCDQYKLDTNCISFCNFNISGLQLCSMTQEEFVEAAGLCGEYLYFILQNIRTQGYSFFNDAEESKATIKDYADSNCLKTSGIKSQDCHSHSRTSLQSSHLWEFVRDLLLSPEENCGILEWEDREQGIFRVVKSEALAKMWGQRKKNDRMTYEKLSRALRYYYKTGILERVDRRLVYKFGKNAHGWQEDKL
# Outline: as §1
# ETV3 = molecular target: T12, ETV3 (Homo sapiens, UniProt P41162-2 1-143); details: protein: recombinant; tags: N-terminal GST; dsDNA, one strand shown
# T12 sequence: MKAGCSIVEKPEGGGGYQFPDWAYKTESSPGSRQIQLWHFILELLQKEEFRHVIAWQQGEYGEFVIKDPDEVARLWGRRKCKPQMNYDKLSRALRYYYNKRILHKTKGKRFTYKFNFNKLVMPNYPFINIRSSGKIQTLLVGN
# Outline: as §1
# ETV6 = ETV6 (Homo sapiens, UniProt P41212 1-452); details: protein: recombinant; tags: N-terminal GST; dsDNA, one strand shown
# Sequence of ETV6 (P41212 whole entry): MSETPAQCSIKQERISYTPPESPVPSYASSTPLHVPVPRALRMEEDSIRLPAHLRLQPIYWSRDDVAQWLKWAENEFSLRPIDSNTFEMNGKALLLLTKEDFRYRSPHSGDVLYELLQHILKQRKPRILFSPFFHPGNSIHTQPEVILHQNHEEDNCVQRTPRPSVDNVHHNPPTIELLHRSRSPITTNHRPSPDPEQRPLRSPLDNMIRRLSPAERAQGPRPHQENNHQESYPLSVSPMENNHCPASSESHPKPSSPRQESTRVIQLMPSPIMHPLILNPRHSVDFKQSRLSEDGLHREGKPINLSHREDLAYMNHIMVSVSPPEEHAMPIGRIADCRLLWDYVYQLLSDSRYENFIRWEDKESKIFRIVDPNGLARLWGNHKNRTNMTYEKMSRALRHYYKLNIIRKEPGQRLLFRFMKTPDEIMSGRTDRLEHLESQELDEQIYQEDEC
# Outline: as §1
sequence,measurement,setting,value
CTTGCC,binding signal,FEV,"1.29 fold enrichment (6-mer frequency, TF over GST control)"
same,binding signal,ETV5,"1.17 fold enrichment (6-mer frequency, TF over GST control)"
same,binding signal,HSF1,"1.1 fold enrichment (6-mer frequency, TF over GST control)"
same,binding signal,SPIC,"1.66 fold enrichment (6-mer frequency, TF over GST control)"
same,binding signal,ELF4,"1.26 fold enrichment (6-mer frequency, TF over GST control)"
same,binding signal,ELK4,"1.17 fold enrichment (6-mer frequency, TF over GST control)"
same,binding signal,ETV2,"1.24 fold enrichment (6-mer frequency, TF over GST control)"
same,binding signal,ELF3,"1.43 fold enrichment (6-mer frequency, TF over GST control)"
same,binding signal,CRX,"1.1 fold enrichment (6-mer frequency, TF over GST control)"
same,binding signal,ETV1,"1.25 fold enrichment (6-mer frequency, TF over GST control)"
same,binding signal,ERF,"1.33 fold enrichment (6-mer frequency, TF over GST control)"
same,binding signal,ETV3L,"1.31 fold enrichment (6-mer frequency, TF over GST control)"
same,binding signal,ETS2,"1.3 fold enrichment (6-mer frequency, TF over GST control)"
same,binding signal,SPDEF,"1.44 fold enrichment (6-mer frequency, TF over GST control)"
same,binding signal,ETV7,"1.54 fold enrichment (6-mer frequency, TF over GST control)"
same,binding signal,ELF5,"1.29 fold enrichment (6-mer frequency, TF over GST control)"
same,binding signal,ETV3,"1.33 fold enrichment (6-mer frequency, TF over GST control)"
same,binding signal,ETV6,"1.08 fold enrichment (6-mer frequency, TF over GST control)"

# Reference: paper PMC7862700, “An all-to-all approach to the identification of sequence-specific readers for epigenetic DNA modifications on cytosine”
